The whole screen tested about 11,000 compounds, of which about 310 (2.8%) were called active. Rule as the data show it: active = activity change below about -85%; inactive = the rest. Only a selection was taken, and actives are over-represented in it overall.

The assay has as its system intestinal alkaline phosphatase [Mus musculus]. Briefly: activators of mouse IAP, confirmation, biochemical, luminescence, single concentration (AID 434970). As to conditions: purified mouse IAP, CDP-Star luminescence, 30 min, at 10 µM; activation factor: measured here: IAP activation factor, stronger effect = higher value; activity change, negative = activation: stronger effect = lower value.
With `COC(=O)c1ccc(NC(=O)Nc2ccc(F)c(Cl)c2)cc1`, the activation factor was 1.86 and the activity change, negative = activation was -86.3% (inactive).
In the case of `CCOc1ccc2nc(SCC(=O)N(C)C3CCS(=O)(=O)C3)[nH]c2c1` (stereo not given), the activation factor was found to be 0.928 and the activity change, negative = activation was 7.2% (inactive).
As for `CC1(C)CC(=O)C2=C(C1)NC(=O)CC2C(=O)NCc1ccc(F)cc1` (stereo not given), the activation factor was 1.3 and the activity change, negative = activation was -29.9% (inactive).
On to `COc1ccc(S(=O)(=O)N(C)C[C@H]2Oc3ccc(NC(=O)Nc4ccccc4)cc3C(=O)N([C@H](C)CO)C[C@@H]2C)cc1`, for which the activation factor was 2.15 and the activity change, negative = activation is -115% (active).
As to `COc1ccc(NC(=O)Cc2ccccc2)cc1`, the activation factor came out at 0.897 and the activity change, negative = activation is 10.3% (inactive).
With `CN(C(=O)C1CCOC1)c1nnc(-c2ccncc2)s1` (stereo not given), the activation factor turned out to be 0.913 and the activity change, negative = activation was 8.65% (inactive).
In the same order, the values of `O=C(NCc1ccccc1)NC1(C(=O)N2CCCC2)CCCCC1` are 0.94 and 6% (inactive).
Regarding `O=C(Cc1cccc2ccccc12)NNC(=O)Nc1cccc(Cl)c1`, the activation factor was found to be 0.964 and the activity change, negative = activation was 3.65% (inactive).
For the compound `CC[C@H](C)[C@@H](C(=O)NCCCCCCCCCCC(=O)N1CCN(C(=O)OC(C)(C)C)CC1)n1cc(CCCCCNC(=O)OC(C)(C)C)nn1`, the activation factor came to 1.52 and the activity change, negative = activation was -51.8% (inactive).
In the case of `Cc1cc(C)cc(NC(=O)C2CCN(S(=O)(=O)c3ccc4c(c3)NC(=O)C(C)S4)CC2)c1` (stereo not given), the activation factor came out at 1.96 and the activity change, negative = activation is -96% (active).
Consider `CCN1Cc2cc(OC)ccc2-c2ccccc2S1(=O)=O`, for which the activation factor is 1.15 and the activity change, negative = activation was -14.7% (inactive).
On to `Cc1ccc2c(c1)N(CCC(=O)NCc1cccs1)C(=O)C(C)O2` (stereo not given), for which the activation factor stood at 1.03 and the activity change, negative = activation is -2.7% (inactive).
Taken in the same sequence, the figures for `COc1ccc(Cc2nnc(NC(=O)C3CCCO3)s2)cc1OC` (stereo not given) were 1.01 and -1.15% (inactive).
Taken in the same sequence, the figures for `CC(C)[C@@H](CO)N(C)S(=O)(=O)c1ccccc1Br` were 1.01 and -0.85% (inactive).
Taken in the same sequence, the figures for `O=C(CN(Cc1ccccc1F)C(=O)Cn1nnc(-c2cccs2)n1)NC1CCCCC1` were 1.22 and -22.1% (inactive).
Consider `COc1ccc(OC)c(S(=O)(=O)N2CCC(C(=O)Nc3cccc(C(F)(F)F)c3)CC2)c1`, for which the activation factor was found to be 1.61 and the activity change, negative = activation was -60.9% (inactive).
Taken in the same sequence, the figures for `Cn1c(CNC(=O)Nc2cccc(Cl)c2)nnc1SCc1ccccc1` were 1.52 and -52% (inactive).
As for `Cc1ccc(N/C(N)=N/c2nc(C)cc(N3CCCCC3)n2)c(C)c1`, the activation factor worked out at 4.22 and the activity change, negative = activation was -322% (active).
`COc1cc2c3c(c1)C1(C(=O)N3C(C)(C)C=C2C)C(C#N)=C(N)Oc2cc(O)ccc21` (stereo not given): the activation factor is 1 and the activity change, negative = activation was -0.3% (inactive).
As to `CC(C)CC(=O)NC(NC(=S)Nc1sc2c(c1C#N)CCCC2)C(Cl)(Cl)Cl` (stereo not given), the activation factor came out at 0.587 and the activity change, negative = activation is 41.3% (inactive).
As for `COc1cccc(NC(=S)NC2CC3CCCC(C2)N3CC(C)C)c1` (stereo not given), the activation factor was determined as 1.72 and the activity change, negative = activation is -71.5% (inactive).
As to `CCN(C1CCCCC1)S(=O)(=O)c1cc(C)ccc1OC`, the activation factor is 1.04 and the activity change, negative = activation is -4.35% (inactive).
For the compound `O=C(Nc1ccccc1-c1ccccc1)NC1CC2CCCC(C1)N2Cc1ccc(F)cc1` (stereo not given), the activation factor turned out to be 3.7 and the activity change, negative = activation was -270% (active).
In the same order, the values of `Cc1cc(C)cc(NC(=O)Nc2ccc(-n3ccc(C(F)(F)F)n3)cc2)c1` are 2.36 and -136% (active).
Regarding `Cc1cccc(C2=NN(c3ccccc3)[C@@H](C(=O)N3CCOC3=O)[C@@H]2c2ccccc2)c1`, the activation factor amounted to 0.97 and the activity change, negative = activation was 3% (inactive).
In the same order, the values of `O=S(=O)(c1ccc2ccccc2c1)N1CCCOC1` are 1.17 and -16.5% (inactive).
In the same order, the values of `CC(=O)NC1=NN(C(C)=O)C(c2cccs2)S1` (stereo not given) are 1.08 and -8% (inactive).
In the same order, the values of `C=C(C)c1cccc(C(C)(C)NC(=O)NC(c2ccccc2)c2ccc(OC)cc2)c1` (stereo not given) are 4.59 and -359% (active).
For the compound `Cc1ccc(N=C2NC(=O)CS2)cc1`, the activation factor is 0.925 and the activity change, negative = activation was 7.5% (inactive).
On to `O=C(Cn1cc(C(=O)c2ccco2)c2ccccc21)NCc1ccco1`, for which the activation factor is 0.907 and the activity change, negative = activation is 9.3% (inactive).
With `CN1C(=O)CSc2ccc(NC(=O)NCCC3=CCCCC3)cc21`, the activation factor was found to be 2.22 and the activity change, negative = activation is -122% (active).
For `O=C(c1ccc(C(=O)N2CCOCC2)nc1)N1CCOCC1`, the activation factor worked out at 1.09 and the activity change, negative = activation was -8.9% (inactive).
Consider `Cc1cccc(C2=NN(c3ccccc3)[C@H](CO)[C@H]2c2ccc(Cl)cc2)c1`, for which the activation factor was determined as 1.89 and the activity change, negative = activation was -89.3% (inactive).
With `C#CCOCCOCCOCCNc1nc(N2CCN(C(=O)CCCCCCCCCCNC(=O)[C@H]([C@@H](C)CC)n3cc(CCCCCN)nn3)CC2)nc(N2CCN(C(=O)CCCCCCCCCCNC(=O)[C@H](CO)n3cc(CCCCCN)nn3)CC2)n1`, the activation factor is 2.51 and the activity change, negative = activation is -151% (active).
As for `CC(C)(C)c1ccc(NC(=O)Nc2ccc(F)cc2)cc1`, the activation factor was found to be 1.65 and the activity change, negative = activation was -65.3% (inactive).
Taken in the same sequence, the figures for `S=C(NCC1COc2ccccc2O1)Nc1ccc(Br)cc1` (stereo not given) were 1.68 and -68.1% (inactive).
Take `CCOC(=O)N1CCN(C(=O)Cn2c(C)cc3ccccc3c2=O)CC1`: the activation factor is 1.12 and the activity change, negative = activation was -11.8% (inactive).
In the same order, the values of `COc1ccc(OC)c(S(=O)(=O)n2nc(C)cc2C)c1` are 1.08 and -7.9% (inactive).
For `Cn1c(CCN2CCOCC2)nc2cc(NC(=O)COc3ccc(Cl)cc3)ccc21`, the activation factor was 0.927 and the activity change, negative = activation is 7.3% (inactive).
On to `O=S(=O)(Nc1ccc(Cl)c(C(F)(F)F)c1)c1cnc[nH]1`, for which the activation factor was 0.887 and the activity change, negative = activation is 11.3% (inactive).
With `CCOC(=O)c1c(C)[nH]c(C(=O)CSc2nnc(CC(C)c3ccccc3)o2)c1C` (stereo not given), the activation factor was determined as 0.943 and the activity change, negative = activation is 5.7% (inactive).
In the case of `COc1ccc(CN2C3CCCC2CC(NC(=O)Nc2ccccc2)C3)cc1` (stereo not given), the activation factor is 4.65 and the activity change, negative = activation is -365% (active).
Consider `COc1cc(NC(=O)NCC2CCN(Cc3ccccc3Cl)CC2)cc(OC)c1OC`, for which the activation factor is 2.47 and the activity change, negative = activation was -148% (active).
As for `Cc1sc2nc(SCC(=O)Nc3c(C)n(C)n(-c4ccccc4)c3=O)n(C)c(=O)c2c1C`, the activation factor stood at 0.771 and the activity change, negative = activation is 22.9% (inactive).
Turning to `CC(C)NC(=O)N(C)C[C@H]1Oc2ccc(NC(=O)Nc3ccc(C(F)(F)F)cc3)cc2C(=O)N([C@H](C)CO)C[C@@H]1C`, the activation factor is 1.96 and the activity change, negative = activation is -96.3% (inactive).
`CC(NC(=O)c1ccco1)c1ccc2c(c1)OCCO2` (stereo not given): the activation factor turned out to be 0.968 and the activity change, negative = activation was 3.25% (inactive).
In the same order, the values of `CCN(CC)c1ccc(S(=O)(=O)N2CCOCC2)cc1NC(=O)Nc1ccccc1` are 2.53 and -153% (active).
On to `NC(=O)CSc1nnc(-c2ccncc2)n1CCc1ccccc1`, for which the activation factor worked out at 1.05 and the activity change, negative = activation is -5.05% (inactive).
In the case of `CC(C)CCNC(=O)COc1ccc2c(c1)C(=O)CC(C)(C)O2`, the activation factor came to 1 and the activity change, negative = activation is -0.15% (inactive).
In the case of `Cc1cc(C)cc(NC(=O)Cn2c(-c3ccccc3Cl)nc3ccccc32)c1`, the activation factor is 2.48 and the activity change, negative = activation is -148% (active).

The values are drawn from PubChem BioAssay AID434970 (Sanford-Burnham Center for Chemical Genomics, 2010).
